For 7 compounds, growth results are on record in PubChem BioAssay (NCI).

Among the test systems are HCT-15 colon; HT29 colon; SNB-75 CNS; SNB-19 CNS; U251 CNS; PC-3 prostate; SK-MEL-5 melanoma; UACC-62 melanoma; LOX IMVI melanoma; SK-MEL-28 melanoma; SK-MEL-2 melanoma; EKVX NSCLC; SN12C renal; UO-31 renal; TK-10 renal; ACHN renal; CAKI-1 renal; A498 renal; CCRF-CEM leukemia; MOLT-4 leukemia.
Assay in all cases: NCI-60 one-dose screen, 48 h (100 = growth as untreated, 0 = no growth, -100 = all killed)
Holding throughout (settings): 10 µM unless noted

Compounds without any hit were thinned out: in the full panel of roughly 83,000, 20% have a hit.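 Compound tested at a single concentration for 48 hours in 96-well plates; a percent growth value below 10 was scored as active.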 Unmarked numbers belong to inactive results. The source made the active and inactive calls.

As for `COc1ccc(/C=C/c2nc(Nc3ccc(S(=O)(=O)NC(C)=O)cc3)c3ccccc3n2)cc1`, the growth is 55.2% in the experiment with HCT-15 colon; 67.2% in the experiment on HT29 colon; 97.7% in the experiment on SNB-75 CNS; 78.9% in the experiment with SNB-19 CNS; 74.8% in the experiment with U251 CNS; 79.3% in the experiment on PC-3 prostate. For the same compound, the growth was 77.1% with SK-MEL-5 melanoma; 25.6% in the experiment with UACC-62 melanoma; 38.3% in the experiment with LOX IMVI melanoma; 96.1% in the experiment on SK-MEL-28 melanoma; 99% with SK-MEL-2 melanoma; 81.6% in the experiment on EKVX NSCLC. Further, the growth in the experiment with SN12C renal is 86.7%; with UO-31 renal it was 80.6%; in the experiment with TK-10 renal it was 92%; with ACHN renal, 68.6%; in the experiment on CAKI-1 renal it was 59.6%; in the experiment on A498 renal, 9.58% (active). Besides, the growth in the experiment on CCRF-CEM leukemia was 81.7%; in the experiment with MOLT-4 leukemia, 79.3%.

In the case of `O=C(Cn1c(C(=O)c2ccccc2)nc2ccccc21)c1ccc(F)cc1`, the growth was 44.4% in the experiment on HCT-15 colon; 23.3% in the experiment with HT29 colon; 48.4% in the experiment with SNB-75 CNS; 74.5% in the experiment on SNB-19 CNS; 55.1% with U251 CNS; 78.2% in the experiment on PC-3 prostate. The growth in the experiment with SK-MEL-5 melanoma was 60.7%; in the experiment with UACC-62 melanoma, 37.1%; in the experiment on LOX IMVI melanoma, 61.3%; in the experiment with SK-MEL-28 melanoma, 54%; in the experiment with SK-MEL-2 melanoma, 60.7%; in the experiment with EKVX NSCLC, 83.2%. Besides, the growth with SN12C renal was 77.9%; in the experiment with UO-31 renal, 80.6%; with TK-10 renal, 67.7%; with ACHN renal it was 95.8%; with CAKI-1 renal it was 42.6%; with A498 renal, 86.5%. For the same compound, the growth is 57.1% in the experiment on CCRF-CEM leukemia and 21.3% in the experiment with MOLT-4 leukemia.

For `[O-][n+]1c(Cl)cc(Cl)c2ccccc21`, the growth with HCT-15 colon was 99.8%; in the experiment on HT29 colon, 122%; in the experiment on SNB-75 CNS, 101%; in the experiment with SNB-19 CNS, 102%; with U251 CNS it was 92.9%; in the experiment with PC-3 prostate it was 81.2%. Besides, the growth was 109% in the experiment on SK-MEL-5 melanoma; 98.9% with UACC-62 melanoma; 97.4% with LOX IMVI melanoma; 104% in the experiment with SK-MEL-28 melanoma; 123% in the experiment on SK-MEL-2 melanoma; 76.9% with EKVX NSCLC. The growth is 101% in the experiment with SN12C renal; 78.5% in the experiment on UO-31 renal; 125% in the experiment on TK-10 renal; 99.5% in the experiment on ACHN renal; 92.6% with CAKI-1 renal; 73.2% in the experiment on A498 renal. The growth in the experiment on CCRF-CEM leukemia was 87.5%; in the experiment on MOLT-4 leukemia, 88.7%.

For the compound `CCOC(=O)c1cc(C#N)n2ccc3ccccc3c12`, the growth was 96.6% in the experiment with HCT-15 colon; 101% with HT29 colon; 76.2% in the experiment on SNB-75 CNS; 92.7% with SNB-19 CNS; 96.9% in the experiment with U251 CNS; 102% in the experiment with PC-3 prostate. Also, the growth in the experiment on SK-MEL-5 melanoma is 97.4%; in the experiment with UACC-62 melanoma, 91.5%; in the experiment with LOX IMVI melanoma, 95.7%; in the experiment on SK-MEL-28 melanoma, 106%; in the experiment with SK-MEL-2 melanoma, 106%; with EKVX NSCLC, 90.9%. Moreover, the growth in the experiment on SN12C renal is 94.5%; in the experiment on UO-31 renal, 101%; with TK-10 renal, 91.3%; with ACHN renal it was 109%; in the experiment with CAKI-1 renal it was 90.2%; with A498 renal, 88%. In addition, the growth in the experiment with CCRF-CEM leukemia was 98.8%; in the experiment with MOLT-4 leukemia it was 96.2%.

In the case of `COc1cc2c3c(c4c5ccccc5[nH]c4c2c(OC)c1OC)C(=O)N(CCN1CCOCC1)C3=O`, the growth in the experiment with HCT-15 colon is 50%; in the experiment on HT29 colon, 34.2%; in the experiment on SNB-75 CNS, 86.4%; with SNB-19 CNS, 51.9%; in the experiment with U251 CNS it was 51.8%; in the experiment on PC-3 prostate, 48.4%. Also, the growth in the experiment with SK-MEL-5 melanoma was 54.7%; with UACC-62 melanoma, 43.3%; in the experiment with LOX IMVI melanoma, 45%; in the experiment on SK-MEL-28 melanoma, 99.2%; in the experiment on SK-MEL-2 melanoma, 73.9%; in the experiment with EKVX NSCLC, 91.2%. Besides, the growth is 47.8% with SN12C renal; 52.4% in the experiment with UO-31 renal; 76.2% in the experiment on TK-10 renal; 35.2% in the experiment with ACHN renal; 40.9% in the experiment with CAKI-1 renal; 54.1% in the experiment with A498 renal. Further, the growth in the experiment with CCRF-CEM leukemia is 23.1%; in the experiment with MOLT-4 leukemia it was 6.55% (active).

Take `COc1ccc(/C=C/c2nc(Nc3ccc(S(=O)(=O)Nc4cc(C)on4)cc3)c3ccccc3n2)cc1`: the growth with HCT-15 colon was 48.8%; in the experiment with HT29 colon, 69.3%; in the experiment on SNB-75 CNS it was 74.7%; in the experiment with SNB-19 CNS, 83.2%; in the experiment on U251 CNS it was 74.5%; in the experiment with PC-3 prostate it was 74.7%. Also, the growth is 43.5% with SK-MEL-5 melanoma; 17.5% with UACC-62 melanoma; 31.5% with LOX IMVI melanoma; 91.7% with SK-MEL-28 melanoma; 75.8% in the experiment on SK-MEL-2 melanoma; 71.6% with EKVX NSCLC. In addition, the growth in the experiment with SN12C renal is 82.3%; in the experiment on UO-31 renal, 50.3%; in the experiment on TK-10 renal, 71.5%; in the experiment on ACHN renal it was 54.2%; in the experiment on CAKI-1 renal, 49.4%; in the experiment on A498 renal it was 1.73% (active). In addition, the growth was 49% in the experiment on CCRF-CEM leukemia and 70.6% with MOLT-4 leukemia.

For `Fc1ccc2c(-c3cncn3CCc3ccccc3)c[nH]c2c1`, the growth with HCT-15 colon is 95.7%; in the experiment with HT29 colon, 85.4%; with SNB-75 CNS, 47.7%; in the experiment on SNB-19 CNS it was 85.1%; in the experiment on U251 CNS, 91.9%; in the experiment on PC-3 prostate it was 86.8%. Besides, the growth in the experiment with SK-MEL-5 melanoma is 90.2%; in the experiment on UACC-62 melanoma, 73.3%; in the experiment on LOX IMVI melanoma it was 94.8%; with SK-MEL-28 melanoma it was 98.8%; in the experiment with SK-MEL-2 melanoma it was 94.1%; in the experiment with EKVX NSCLC it was 79.4%. In addition, the growth is 77% in the experiment on SN12C renal; 68.1% in the experiment on UO-31 renal; 135% with TK-10 renal; 96.7% in the experiment on ACHN renal; 75.2% with CAKI-1 renal; 64.1% in the experiment with A498 renal. The growth was 79.4% in the experiment on CCRF-CEM leukemia and 91.2% in the experiment on MOLT-4 leukemia.
